Assay results as given in PubChem BioAssay (NCI).
Where “and” joins values, the source holds several entries; their conditions need not be identical. Equal entries are not always repeated. About 79,000 compounds went through this panel and 15% of them were active in at least one assay; those are over-represented in the sample as a whole. The source holds several records for some structures; these can differ, active in one and inactive in another. Calls of active or inactive are those of the source. Cut-off read from the data, not from the text of the source: active = growth inhibition above about 70%; inactive = the rest.

What was measured:
[1] = NCI Yeast Anticancer Drug Screen. Data for the rad52 strain (AID 147);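 note: 0% = growth of vehicle-treated control cultures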; settings: S. cerevisiae rad52 mutant growth inhibition, stronger effect = higher value
How it was run: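 Vehicle-treated cultures served as the reference for growth inhibition of compound-exposed yeast bearing a DNA repair mutation.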

[2] = NCI Yeast Anticancer Drug Screen. Data for the wt1 strain (AID 149);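 note: 0% = growth of vehicle-treated wt1 cultures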; settings: S. cerevisiae wt1 strain (SPY 50644) growth inhibition, stronger effect = higher value
How it was run: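 Yeast wt1 strain exposed to compounds; growth inhibition measured relative to vehicle-treated controls.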

[3] = NCI Yeast Anticancer Drug Screen. Data for the rad50EPP+ strain (AID 151);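 note: 0% = growth of vehicle-treated control cultures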; settings: S. cerevisiae rad50 mutant strain, stronger effect = higher value
How it was run: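 In this screen, rad50EPP+ yeast were exposed to compounds. Growth inhibition was scored against vehicle-treated controls.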

[4] = NCI Yeast Anticancer Drug Screen. Data for the mgt1 strain (AID 153); settings: S. cerevisiae mgt1 mutant growth inhibition, stronger effect = higher value
How it was run: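 mgt1 strain exposed; growth vs vehicle control recorded as inhibition.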

[5] = NCI Yeast Anticancer Drug Screen. Data for the rad50 strain (AID 155);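 note: 0% = growth of vehicle-only cultures of the same strain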; settings: S. cerevisiae rad50 strain growth inhibition, stronger effect = higher value
How it was run: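 Yeast carrying a defined DNA repair defect were exposed to test compounds, and growth was compared with vehicle-treated controls to give percent inhibition.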

[6] = NCI Yeast Anticancer Drug Screen. Data for the mec2-1 strain (AID 157); settings: S. cerevisiae mec2-1 strain, stronger effect = higher value
How it was run: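 Vehicle-treated cultures served as reference for growth inhibition of compound-exposed mec2-1 yeast.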

[7] = NCI Yeast Anticancer Drug Screen. Data for the rad14 strain (AID 159);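 note: 0% = growth of vehicle-treated control cultures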; settings: S. cerevisiae rad14 strain growth inhibition, stronger effect = higher value
How it was run: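 Yeast cells carrying a defined DNA-repair defect were exposed to compounds, and growth inhibition was calculated relative to vehicle-treated control cultures.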

[8] = NCI Yeast Anticancer Drug Screen. Data for the sgs1 mgt1 strain (AID 161);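 note: 0% = growth of cultures given vehicle only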; settings: S. cerevisiae sgs1 mgt1 strain, stronger effect = higher value
How it was run: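 Mutant yeast exposed to compound; growth scored against vehicle-only wells.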

[9] = NCI Yeast Anticancer Drug Screen. Data for the CLN2oe strain (AID 163);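 note: 0% = growth of vehicle-only control cultures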; settings: S. cerevisiae CLN2oe strain, stronger effect = higher value
How it was run: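 Inhibition relative to vehicle-treated yeast is reported. Cells: strain with genetic alteration in cell-cycle control, grown with compound.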

[10] = NCI Yeast Anticancer Drug Screen. Data for the cln2 rad14 strain (AID 165);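 note: 0% = growth equal to vehicle treated cultures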; settings: S. cerevisiae cln2 rad14 strain, stronger effect = higher value
How it was run: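 Each compound was tested on cln2 rad14 yeast. Inhibition of growth was calculated against vehicle-exposed controls.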

[11] = NCI Yeast Anticancer Drug Screen. Data for the bub3 strain (AID 167); settings: S. cerevisiae bub3 mutant strain, stronger effect = higher value
How it was run: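 Compounds were applied to a genetically altered yeast strain carrying a cell-cycle control defect. Growth inhibition was scored against vehicle-treated controls.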

[12] = NCI Yeast Anticancer Drug Screen. Data for the wt2 strain (AID 169);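 note: 0% = growth of vehicle-treated yeast cultures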; settings: S. cerevisiae wt2 strain growth inhibition, stronger effect = higher value
How it was run: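 Inhibition of yeast growth was determined after compound treatment, normalised to controls receiving only vehicle.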

[13] = NCI Yeast Anticancer Drug Screen. Data for the mlh1 strain (AID 171);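 note: 0% = growth of vehicle-treated control cultures of the same strain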; settings: S. cerevisiae mlh1 strain growth inhibition, stronger effect = higher value
How it was run: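 Vehicle-normalised growth inhibition of a repair- or checkpoint-altered yeast strain following compound treatment.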

[14] = NCI Yeast Anticancer Drug Screen. Data for the sgs1 strain (AID 173);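 note: 0% = growth of vehicle-only control cultures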; settings: S. cerevisiae sgs1 mutant, stronger effect = higher value
How it was run: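 Screen format: yeast with repair or checkpoint alterations, compound exposure, growth read relative to vehicle.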

[15] = NCI Yeast Anticancer Drug Screen. Data for the mlh1 rad18 strain (AID 175); settings: S. cerevisiae mlh1 rad18 strain growth inhibition, stronger effect = higher value
How it was run: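 Vehicle-treated cultures served as the reference for growth inhibition in a yeast strain carrying DNA damage repair alterations exposed to each compound.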

[16] = NCI Yeast Anticancer Drug Screen. Data for the rad18 strain (AID 177); settings: S. cerevisiae rad18 mutant growth inhibition, stronger effect = higher value
How it was run: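 Test articles were incubated with altered yeast defective in DNA damage repair. Results are given as inhibition of growth versus vehicle.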

[17] = at 5.0 µM (retest, dose inferred, filed as 0.5)
[18] = at 50.0 µM (retest, dose inferred, filed as 5.0)

Measured: growth inhibition

CCOc1ccc(NC(=O)C2=C(C)NC(C)=C(C(=O)Nc3ccc(OCC)cc3)C2c2cccc([N+](=O)[O-])c2)cc1
active: [1]; at 100.0 µM 82% | [2]; at 100.0 µM 79% | [4]; at 100.0 µM 92% | [5]; [18] 84% | [5]; at 100.0 µM 79% | [6]; [18] 96% | [6]; at 100.0 µM 90% | [7]; at 100.0 µM 86% | [9]; at 100.0 µM 81% | [10]; [18] 90% | [11]; [18] 97% | [11]; at 100.0 µM 93% | [12]; at 100.0 µM 87% | [13]; at 100.0 µM 86% | [14]; at 100.0 µM 84% | [15]; [18] 95% | [16]; at 100.0 µM 83%
inactive: [1]; at 1.2 µM -2% | [1]; at 3.7 µM 0% | [1]; at 11.0 µM 5% | [1]; at 33.0 µM 49% | [2]; at 1.2 µM 1% | [2]; at 3.7 µM -3% | [2]; at 11.0 µM -5% | [2]; at 33.0 µM -28% | [3]; at 1.2 µM -1% | [3]; at 3.7 µM -1% | [3]; at 11.0 µM 1% | [3]; at 33.0 µM 3% | [3]; at 100.0 µM -4% | [4]; at 1.2 µM -1% | [4]; at 3.7 µM -2% | [4]; at 11.0 µM -3% | [4]; at 33.0 µM 30% | [5]; at 1.2 µM -3% | [5]; at 3.7 µM -1% | [5]; [17] -10% | [5]; at 11.0 µM -1% | [5]; at 33.0 µM 39% | [5]; at 50.0 µM 26.4% | [6]; at 1.2 µM -1% | [6]; at 3.7 µM -2% | [6]; [17] 0% | [6]; at 11.0 µM 1% | [6]; at 33.0 µM 36% | [6]; at 50.0 µM 34.6% | [7]; at 1.2 µM -2% | [7]; at 3.7 µM -2% | [7]; at 11.0 µM -1% | [7]; at 33.0 µM 9% | [8]; [17] -12% | [8]; [18] 29% | [8]; at 50.0 µM 27.1% | [9]; at 1.2 µM 0% | [9]; at 3.7 µM -2% | [9]; at 11.0 µM -7% | [9]; at 33.0 µM 4% | [10]; [17] -4% | [10]; at 50.0 µM 55.3% | [11]; at 1.2 µM -3% | [11]; at 3.7 µM -2% | [11]; [17] -8% | [11]; at 11.0 µM 1% | [11]; at 33.0 µM 54% | [11]; at 50.0 µM 41% | [12]; at 1.2 µM -3% | [12]; at 3.7 µM -2% | [12]; at 11.0 µM -2% | [12]; at 33.0 µM 22% | [13]; at 1.2 µM -2% | [13]; at 3.7 µM -1% | [13]; at 11.0 µM 1% | [13]; at 33.0 µM 25% | [14]; at 1.2 µM -2% | [14]; at 3.7 µM 0% | [14]; at 11.0 µM 4% | [14]; at 33.0 µM 44% | [15]; [17] -7% | [15]; at 50.0 µM 59.9% | [16]; at 1.2 µM -4% | [16]; at 3.7 µM -3% | [16]; at 11.0 µM 3% | [16]; at 33.0 µM 45%

O=C(C[n+]1ccc2ccccc2c1)c1ccc2ccccc2c1
-32.4% (inactive) and 71.7% (active): [11]; at 50.0 µM
active: [1]; at 100.0 µM 99% | [2]; at 100.0 µM 97% | [3]; at 100.0 µM 74% | [4]; at 100.0 µM 98% | [5]; [18] 100% | [5]; at 100.0 µM 98% | [6]; [18] 99% | [6]; at 100.0 µM 98% | [7]; at 100.0 µM 97% | [8]; [18] 77% | [9]; at 100.0 µM 99% | [10]; [18] 81% | [11]; at 100.0 µM 98% | [12]; at 100.0 µM 97% | [13]; at 100.0 µM 97% | [14]; at 100.0 µM 97% | [15]; [18] 100% | [16]; at 100.0 µM 99%
-10% (inactive) and 71.2% (active): [10]; at 50.0 µM
-28.4% (inactive) and 85.2% (active): [5]; at 50.0 µM
inactive: [1]; at 1.2 µM 10% | [1]; at 3.7 µM -1% | [1]; at 11.0 µM 7% | [1]; at 33.0 µM 20% | [2]; at 1.2 µM -6% | [2]; at 3.7 µM -17% | [2]; at 11.0 µM -24% | [2]; at 33.0 µM -22% | [3]; at 1.2 µM -19% | [3]; at 3.7 µM -42% | [3]; at 11.0 µM -35% | [3]; at 33.0 µM -20% | [4]; at 1.2 µM -18% | [4]; at 3.7 µM -7% | [4]; at 11.0 µM -32% | [4]; at 33.0 µM -13% | [5]; at 1.2 µM -20% | [5]; at 3.7 µM -26% | [5]; [17] 51% | [5]; at 11.0 µM -30% | [5]; at 33.0 µM -7% | [6]; at 1.2 µM -37% | [6]; at 3.7 µM -23% | [6]; [17] 64% | [6]; at 11.0 µM -77% | [6]; at 33.0 µM -41% | [6]; at 50.0 µM -5.2% and 39.1% | [7]; at 1.2 µM -45% | [7]; at 3.7 µM -44% | [7]; at 11.0 µM -36% | [7]; at 33.0 µM 11% | [8]; [17] -46% | [8]; at 50.0 µM -9.25% and 61.6% | [9]; at 1.2 µM 8% | [9]; at 3.7 µM -9% | [9]; at 11.0 µM 1% | [9]; at 33.0 µM 13% | [10]; [17] 19% | [11]; at 1.2 µM -19% | [11]; at 3.7 µM -12% | [11]; [17] -4% | [11]; at 11.0 µM -27% | [11]; at 33.0 µM -15% | [11]; [18] 51% | [12]; at 1.2 µM -37% | [12]; at 3.7 µM -25% | [12]; at 11.0 µM -53% | [12]; at 33.0 µM -18% | [13]; at 1.2 µM -15% | [13]; at 3.7 µM -30% | [13]; at 11.0 µM -36% | [13]; at 33.0 µM -22% | [14]; at 1.2 µM -30% | [14]; at 3.7 µM -34% | [14]; at 11.0 µM -34% | [14]; at 33.0 µM -26% | [15]; [17] 68% | [15]; at 50.0 µM -11.2% and 69.5% | [16]; at 1.2 µM -21% | [16]; at 3.7 µM -24% | [16]; at 11.0 µM -15% | [16]; at 33.0 µM -3%
